Results: publication PMC12136788
Residue numbers refer to the chain shown, from its start. The full ranking holds about 24,000 sequences; the median of “enrichment r” is about 0.99, and the highest 2% start at about 3.7. The entries come from a sample that favours the highest values as a whole.

B1: chr2:49628383:49628384:+_ENSMUSG00000026764_ENSMUST00000028102|mus_hu|FALSE|FALSE (ssRNA)
RNA: GGGAGUUCUACAGUCCGACGAUCAUAAGCUUUGCAAAACCUGCCCCACAAGGACCCUUUUAUCAGACCGCAAAUAAUGGUAGAGCAGGUAUAUUGGGCUGGCACUGAUAACAAAAUUAAAGAAUGAAAAAAAUUUAAACAAAUCAACAGAGGAUUGAGCAUCA
B2: 49527313_49535755_592_CDS_ENSMUSG00000026764_ENSMUST00000028102|mouse|control|control (ssRNA)
RNA: GGGAGUUCUACAGUCCGACGAUCCAUGGUAUGAGUUUUUCCUGAUGAAGUCUGCCCAUAUGCAAAAAUUGUUCCAUUAUAACCCUCAAGGACAUCUUUGACAAUCUGCUUUGCACAGGCAUUGUAGACCUGCUCCUGGGUUGUCAACAGAGGAUUGAGCAUCA
B3: chrX:35959125:35959126:+_ENSMUSG00000000355_ENSMUST00000000365|mus_mus|FALSE|FALSE (ssRNA)
RNA: GGGAGUUCUACAGUCCGACGAUCAUUUGCUCCACUGAGUACAAAUUUGAUGGCUCCUUUAUCAACCUGCUGAUGUGGCAAGAUAAAAGGAUAUUUAUGAAGUAAUCUUAAAGUUGGAUAAAAAGGCCCUUCUCUUUGUCUAAACAACAGAGGAUUGAGCAUCA
B4: chr2:5814250:5814251:-_ENSMUSG00000025816_ENSMUST00000102981|mus_hu|mus_mus_mus_hu_True|68_108 (ssRNA)
RNA: GGGAGUUCUACAGUCCGACGAUCUUCCUUUCAGGCUUCUGAAUUUCUGGUAGAACUGCACAGAAUGGUUUAAUAACUUCUAAAAAUUUGAUGCCCAUGGCUGCUGCUGGGGAGGCCCAGGGGGAAACCGCGGCCUCGGCGCUGCAACAGAGGAUUGAGCAUCA
B5: chr9:37357388:37357389:+_ENSG00000147905_ENST00000336755|hu_hu|FALSE|FALSE (ssRNA)
RNA: GGGAGUUCUACAGUCCGACGAUCUUGGACACAGAGAAUUGAGAUCUCCAUGGAUAUUCAGUAACUCUAGGAAUGGCUGAAAUUAAAAAAACAAAACCAAAAACUCACUUUAUUUAAUCAUAGAUAAUAAACACAGUGCCAGAACAACAGAGGAUUGAGCAUCA
B6: chr2:49628351:49628352:+_ENSMUSG00000026764_ENSMUST00000028102|mus_hu|FALSE|FALSE (ssRNA)
RNA: GGGAGUUCUACAGUCCGACGAUCACCGCAAAUAAUGGUAGAGCAGGUAUAUUGGGCUGGCACUGAUAACAAAAUUAAAGAAUGAAAAAAAUUUAAACAAAUGCAAAAUUGCCAUCUUCACAAAAUAAAUACUUCAAUAGAAUUCAACAGAGGAUUGAGCAUCA
B7: 90994690_90994914_4067_CDS_ENSMUSG00000040687_ENSMUST00000111370|mouse|control|control (ssRNA)
RNA: GGGAGUUCUACAGUCCGACGAUCGAGGUACCUGUCGAUCAUUUCCUGAGGACCCUGGUCCAUACCCAUUCCUUCUCUUUCCAACAUUACAGCAUCUAAGAAUGCAUCUUCCCAGAACUGCAUUUGGUCCCAUAAGGUAGAACGCAACAGAGGAUUGAGCAUCA
B8: chr7:130129250:130129251:+_ENSMUSG00000030779_ENSMUST00000052135|mus_mus|FALSE|FALSE (ssRNA)
RNA: GGGAGUUCUACAGUCCGACGAUCCUCCUCUGGUAAGAAGGGUGGUUUCUCUUUCUUCCCGAUUGCAUAGGCCUCUGCAUCUAUAGUUGGUAUUGCAUAUUUUCCAGUGUUUGUAAGCAUUGCACCUUUCAUGUUAGGAUCUUUCAACAGAGGAUUGAGCAUCA
B9: chr14:89338683:89338684:+_ENSG00000165533_ENST00000346301|hu_hu|hu_hu_hu_mus_False|38_98 (ssRNA)
RNA: GGGAGUUCUACAGUCCGACGAUCGUGGUUGUUGUGGACCAGAGCCAGCCUGAAGCAUUGGUGGGCCAAGUUUGUAUCUCCGAUUCCCACAGCUAUGUGUCCCAAGUUGUACCAGACAUCAGCUGCCUCUUCUUCAUUUUCAGCCAACAGAGGAUUGAGCAUCA
B10: chr3:179287964:179287965:+_ENSG00000136518_ENST00000429709|hu_hu|hu_hu_hu_mus_True|68_68 (ssRNA)
RNA: GGGAGUUCUACAGUCCGACGAUCCUUGAGUGGUGAGAUGGCCUCCAUGUUCUCCCUGGGCACGCGGAGAGCAUUAGUGUCUAUGUAGUAGGUGGGCCCGCCCUGCUUGCCUUUGUCACCAUCAAUCUCCAUCAUUGUACUUCCCAACAGAGGAUUGAGCAUCA
B11: chr7:117217587:117217588:+_ENSMUSG00000061079_ENSMUST00000084727|mus_hu|FALSE|FALSE (ssRNA)
RNA: GGGAGUUCUACAGUCCGACGAUCGAUAUAAGCUGUGGUACCAUCUUCCAGCUGAACCGCCUGUAAUGCACUCUGGUCAUAACUAUUACUUUUAGGUAUGGGUACAUGUUGAACAUAGGCCGCAGAACCAUCUUCCAACUGAAUCAACAGAGGAUUGAGCAUCA
B12: chr5:95152273:95152274:-_ENSG00000173221_ENST00000237858|hu_mus|motif|central (ssRNA)
RNA: GGGAGUUCUACAGUCCGACGAUCCAGCCGAGUCAUCAGCUCCCCAGUCUGUUGCAUGGAGAUUAGAUCACUGCAUCCGCCGGUGCAGUCUUUACCUAUGAAGACCCGAGGAACUGUUCUCGCUCCGGUGAGCUGUUGUAAAUACAACAGAGGAUUGAGCAUCA
B13: 12280944_12281064_4437_CDS_ENSMUSG00000032625_ENSMUST00000046121|mouse|control|control (ssRNA)
RNA: GGGAGUUCUACAGUCCGACGAUCGGGCUGGGUGCAGGUUUCCUCCAAAACUAUUUGUUUAUUACCAUCUAUGAUGAGCUCUGUGUUAGCACAGAACUCUUCGUCCACCACUUUGCUGAAAUCCUCAGCUGAGCCAUCACUCACCAACAGAGGAUUGAGCAUCA
B14: chr7:75956504:75956505:-_ENSG00000170027_ENST00000307630|hu_mus|motif|central (ssRNA)
RNA: GGGAGUUCUACAGUCCGACGAUCAUAGAACUGCAUGUCACUAUAGCAACAUCCAAAACAGAUCAAUCUGUUACAAUCACGGUUUGGUAAAGCAAACUUUACCCCUGAAAGGAAAAAAUUAAAUUAAAAAAAAGAAGUUUAAAACAACAGAGGAUUGAGCAUCA
B15: chr9:37780659:37780660:-_ENSG00000107371_ENST00000396521|hu_hu|FALSE|FALSE (ssRNA)
RNA: GGGAGUUCUACAGUCCGACGAUCGGUUCACCUGAAAAAACCCAUAGUUUUUUGCCUCAACUGACCUGUAAAAAAGUCCACCUAUAUCAACUUUCUGCCAAUCUGGAGAAGAUCUGUUUUCUUUGAUCUGACGUCAUGUGUUCACAACAGAGGAUUGAGCAUCA
B16: chr7:75956504:75956505:-_ENSG00000170027_ENST00000307630|hu_mus|FALSE|FALSE (ssRNA)
RNA: B14 RNA with G80U, G81A
B17: 65006457_65008074_834_CDS_ENSMUSG00000029920_ENSMUST00000031984|mouse|control|control (ssRNA)
RNA: GGGAGUUCUACAGUCCGACGAUCUGUUGAUUCAAUCAACUUUAGAAGAUCACUGUCACUUCUUUGUGGAAACAGUUCCUUCAAUGUCUGAAGCUUAGCAUCUUUAAGAUCUUCCAAUUCUGAAAGGUCUUCCAGUUCUGAACUCAACAGAGGAUUGAGCAUCA
B18: chr15:79189586:79189587:+_ENSG00000185787_ENST00000426013|hu_hu|FALSE|FALSE (ssRNA)
RNA: GGGAGUUCUACAGUCCGACGAUCUGAAAACACUGGCAGCAAUUUUGAAAUGAAAAAAAAAAAGAAAGAAGAAAAAAGGAGCUAUUACCCCCUUUUAUUUUUUCUCUGUUUAAAAUCAAACAGAAAACAAACAUCAAUUGUUAUCAACAGAGGAUUGAGCAUCA
B19: chr15:79189586:79189587:+_ENSG00000185787_ENST00000426013|hu_hu|motif|central (ssRNA)
RNA: B18 RNA with U82G, A83G
B20: 54532588_54532708_162_CDS_ENSMUSG00000073678_ENSMUST00000097739|mouse|control|control (ssRNA)
RNA: GGGAGUUCUACAGUCCGACGAUCGAAUUUAAAUGUAUCCUUUUUUUUUUCCCCUAAAAAAGGGAUGUAAAAAAUCCAAUAUGAAACAGAAAAAGUACACAUGAAAUACAAAAUACACUGUCUGUUUGGCUCUGGAGCAGUUAGCAACAGAGGAUUGAGCAUCA
B21: chr1:225611761:225611762:-_ENSG00000143815_ENST00000272163|hu_mus|hu_hu_hu_mus_True|8_98 (ssRNA)
RNA: GGGAGUUCUACAGUCCGACGAUCCCAGGCCAUCGGCCUCUUACCACUUCACCCUCAACAAACUUCCUACUUGGCAUUUUCUAAAAUUAGUCUGGCCGCGCUCCGGCGGGAACUCCAGCCACUCCAGGGAGAAUAGUAGCAGCCCAACAGAGGAUUGAGCAUCA
B22: 35472726_35489589_359_3pUTR_ENSMUSG00000029840_ENSMUST00000031866|mouse|control|control (ssRNA)
RNA: GGGAGUUCUACAGUCCGACGAUCCUGUCCACAAUCUGCAGCAUAAUGAAGAGGCUUCCUUCCACCCUCUAGUGUCCGGUUGACAUCUUCUCCCUUAGCCACAUAGUCCUUCACCUCAUCCAAGUCUCCGUUUUUCAGGGCCCACAACAGAGGAUUGAGCAUCA

target: T1, UNK ZnF1-3 (human, UniProt Q9C0B0 31-174); experiment: nsRBNS (natural sequence RNA bind-n-seq); RBNS binding buffer (assumed for nsRBNS): 25 mM Tris pH 7.5, 150 mM KCl, 3 mM MgCl2, 0.01% Triton X-100, 500 ug/ml BSA, 20 U/ml SUPERase-In, 4 C; UNK is unkempt and MSI1 is Musashi-1; names of the RNAs are library labels; protein concentration not given here; high values mean tight binding
T1 sequence: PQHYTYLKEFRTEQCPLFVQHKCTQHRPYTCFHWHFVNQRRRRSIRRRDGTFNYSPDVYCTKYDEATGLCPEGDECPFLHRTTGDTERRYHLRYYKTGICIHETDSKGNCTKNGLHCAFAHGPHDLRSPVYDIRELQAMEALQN

Binder	binding signal [enrichment R]
B1	10
B2	0.621
B3	0.981
B4	1.48
B5	1.15
B6	4.72
B7	0.917
B8	0.384
B9	0.877
B10	0.757
B11	0.834
B12	1.01
B13	0.732
B14	6.25
B15	0.913
B16	9.16
B17	0.355
B18	3.39
B19	3.68
B20	1.05
B21	1.11
B22	0.866
